Consider 20 compounds from PubChem BioAssay (NCI).

A short description of test [1]: NCI Yeast Anticancer Drug Screen. Data for the rad50 strain (AID 155).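 Also: 0% = growth of vehicle-only cultures of the same strain.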 To be noted: S. cerevisiae rad50 strain growth inhibition; at 50.0 µM; active compounds read high. In short, it runs like this: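 A DNA repair-deficient yeast mutant serves as the test organism; compound-induced growth inhibition is calculated against vehicle-treated cells.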
Test [2] is described as follows: NCI Yeast Anticancer Drug Screen. Data for the mec2-1 strain (AID 157). The settings on record: S. cerevisiae mec2-1 strain, at 50.0 µM, active compounds read high. In short, it runs like this:
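Cells of the genetically defined mec2-1 yeast strain are incubated with test compound. Inhibition of growth is calculated against vehicle-treated controls.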

Test [3] can be described thus: NCI Yeast Anticancer Drug Screen. Data for the sgs1 mgt1 strain (AID 161).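 Also: 0% = growth of cultures given vehicle only.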 The settings on record: S. cerevisiae sgs1 mgt1 strain, at 50.0 µM, active compounds read high. In short, it runs like this: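 Inhibition of yeast growth, normalised to vehicle-treated controls, is reported for a strain bearing genetic alterations in DNA damage repair.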
The nature of test [4]: NCI Yeast Anticancer Drug Screen. Data for the cln2 rad14 strain (AID 165).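 Also: 0% = growth equal to vehicle treated cultures.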 To be noted: S. cerevisiae cln2 rad14 strain, at 50.0 µM, active compounds read high. The gist of the method:
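The screen exposed genetically defined yeast (cln2 rad14) to test compounds and scored growth inhibition relative to vehicle-treated controls.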

A short description of test [5]: NCI Yeast Anticancer Drug Screen. Data for the bub3 strain (AID 167). The settings on record: S. cerevisiae bub3 mutant strain, at 50.0 µM, active compounds read high. In short, it runs like this: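 Inhibition values come from growth of compound-treated mutant yeast normalised to vehicle-treated controls.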
Test [6] can be described thus: NCI Yeast Anticancer Drug Screen. Data for the mlh1 rad18 strain (AID 175). To be noted: S. cerevisiae mlh1 rad18 strain growth inhibition; at 50.0 µM; active compounds read high. The gist of the method: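 Compound-treated yeast growth, normalised to vehicle controls. Strain bears defined DNA repair mutations.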

This is part of a sample that, as a whole, favours compounds with a hit. Of some 79,000 tested, about 15% had one in any assay. Values without a mark were called inactive. Calls of active or inactive are those of the source. Rule as the data show it: active = growth inhibition above about 70%; inactive = the rest.

On to `CCCC(C)C(C)O` (stereo not given), for which the growth inhibition was -21.4% in test [1]; -45.6% in test [2]; 0.15% in test [3]; -11.1% in test [4]; -24.1% in test [5]; -14.8% in test [6].
On to `O=P(Nc1ccc(Cl)cc1)(Nc1ccc(Cl)cc1)N1CCCCC1`, for which the growth inhibition in test [1] is 23%; in test [2], -45.1%; in test [3] it was 5.8%; in test [4], -21%; in test [5] it was 19.9%; in test [6], 9.2%.
For `CCc1nnc2sc(=S)[nH]n12`, the growth inhibition is -7.65% in test [1]; -14.6% in test [2]; -15.8% in test [3]; -7.4% in test [4]; 2.45% in test [5]; -12.9% in test [6].
For `ClC[C@H]1C[C@@H]2C[C@@H]1[C@H]1O[C@@H]21`, the growth inhibition was -7.4% in test [1]; -21.6% in test [2]; -11.2% in test [3]; -5.35% in test [4]; -9.6% in test [5]; 10.8% in test [6].
Turning to `NC(Cc1ccccc1)C(=O)Nc1cccnc1` (stereo not given), the growth inhibition in test [1] was -17.4%; in test [2] it was 15.2%; in test [3] it was 7.75%; in test [4], -44.6%; in test [5], 15.8%; in test [6], -5.75%.
With `Nc1c(N=Nc2ccc(-c3ccc(N=Nc4ccc(O)c(C(=O)O)c4)cc3)cc2)cc(S(=O)(=O)O)c2ccccc12`, the growth inhibition was 91.5% (active) in test [1]; 96.6% (active) in test [2]; 94.9% (active) in test [3]; 93.3% (active) in test [4]; 91% (active) in test [5]; 93.1% (active) in test [6].
As to `Nc1ncnc2c1ncn2C1CCC(COS(N)(=O)=O)C1` (stereo not given), the growth inhibition was 4.3% in test [1]; 3.65% in test [2]; 5% in test [3]; -6.7% in test [4]; 4.2% in test [5]; 15.4% in test [6].
In the case of `CNc1c(F)cc(C(=O)O)cc1F`, the growth inhibition was -8.35% in test [1]; 4.5% in test [2]; -0.25% in test [3]; -16.4% in test [4]; -32.6% in test [5]; 2.15% in test [6].
For the compound `O=C(O)c1c[nH]c2ccc([N+](=O)[O-])cc2c1=O`, the growth inhibition was -21% in test [1]; -12.8% in test [2]; -11.9% in test [3]; 11.7% in test [4]; -14% in test [5]; -7.95% in test [6].
As for `O=C(Nc1cccc2ccccc12)OC1CCCC1`, the growth inhibition in test [1] was 1.2%; in test [2], -12.4%; in test [3] it was -14.4%; in test [4], -53.7%; in test [5] it was 6.35%; in test [6], -28.6%.
On to `CC(=O)OC1CC2CC1C1C=CCC21` (stereo not given), for which the growth inhibition is 10.3% in test [1]; 3.75% in test [2]; 19.8% in test [3]; 11.3% in test [4]; 6.5% in test [5]; 0.65% in test [6].
For `O=C1CC2(CCCc3sccc32)C(=O)N1` (stereo not given), the growth inhibition was -11.2% in test [1]; -1.65% in test [2]; 1.55% in test [3]; -21.1% in test [4]; -5.6% in test [5]; -14.1% in test [6].
Turning to `C[N+](C)(C)C1CCC1`, the growth inhibition is -2.4% in test [1]; -4.75% in test [2]; -1.75% in test [3]; 8.35% in test [4]; -15.1% in test [5]; 5.7% in test [6].
Regarding `COc1ccc(C(=O)O)c2c(=O)c3ccccc3[nH]c12`, the growth inhibition is -28.8% in test [1]; -3.2% in test [2]; -8.55% in test [3]; 17.2% in test [4]; 3.2% in test [5]; 26.8% in test [6].
As for `S=C(NNC(=S)Nc1ccccc1Cl)NNc1ccccc1`, the growth inhibition in test [1] was 80.8% (active); in test [2], 82.8% (active); in test [3], 93.4% (active); in test [4], 68.2%; in test [5] it was 82.8% (active); in test [6], 88.9% (active).
Turning to `COc1ccc(Cc2cc3c(cc2OCC(=O)N2CCOCC2)OCO3)cc1`, the growth inhibition in test [1] was -3.25%; in test [2] it was -9.5%; in test [3], -4.25%; in test [4], -37.7%; in test [5] it was 20.4%; in test [6], -3.3%.
Turning to `Cc1ccc(NC(=O)C(C)C)cc1`, the growth inhibition in test [1] is -14%; in test [2], -16.6%; in test [3], -13.4%; in test [4], -24.2%; in test [5], -19.1%; in test [6], -21.2%.
Turning to `COCN1COCN(C)C1=O`, the growth inhibition in test [1] is 8.5%; in test [2] it was 7.3%; in test [3] it was -1.55%; in test [4], 11.6%; in test [5], 23.9%; in test [6], 9.1%.
On to `O=c1[nH]c(-c2ccccc2)c([N+](=O)[O-])c(=O)[nH]1`, for which the growth inhibition was 10.7% in test [1]; -6.25% in test [2]; -7.65% in test [3]; -60.2% in test [4]; 5.95% in test [5]; 13.6% in test [6].
For the compound `CC(=O)c1c(N)n(C)c(=O)n(C)c1=O`, the growth inhibition in test [1] was 36%; in test [2] it was 2.9%; in test [3], 3.55%; in test [4] it was -47.1%; in test [5], -14.6%; in test [6], 17.4%.
